The nature of assay [1]: qHTS assay to identify small molecule agonists of the RXR signaling pathway - cell viability counter screen (AID 1159529).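 Note: HEK 293T cells carrying an RXR-alpha UAS beta-lactamase reporter; series mostly up to about 77 µM; nearly all actives have a fitted effect of over 50% in size.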 In short, it runs like this: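 Viability read-out for the RXR-alpha agonist qHTS: luminescent CellTiter-Glo signal after 30 min at RT. HEK 293T bla reporter cells, 2% charcoal-stripped FBS, 16 hr compound incubation; tetraoctyl ammonium bromide as cytotoxic control.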
(In general: Quantitative high-throughput screening tests each substance at several concentrations.)

Assay [2] is described as follows: qHTS assay to identify small molecule antagonists of the retinoid acid receptor (RAR) signaling pathway - cell viability counter screen (AID 1159551). Note: nearly all actives have a fitted effect of over 35% in size. The essentials:
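Luminescent ATP quantitation (CellTiter-Glo) gave cell viability in C3RL4 cells exposed to test chemicals for 6 h at 37 C alongside 1 uM final retinol.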

Assay [3] in a line: qHTS assay to identify small molecule antagonists of the retinoic acid receptor (RAR) signaling pathway (AID 1159552; note: nearly all actives have a fitted effect of over 50% in size). The essentials: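 Using a RARE-driven luciferase construct in C3RL4 cells, retinol at 1 uM final provided the agonist stimulus while compounds were co-applied. After 6 hours at 37 C, luminescence was recorded to flag inhibitors of retinol signaling.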
Assay [4] is described as follows: qHTS assay to identify small molecule agonists of the retinoic acid receptor (RAR) signaling pathway (AID 1159553). The essentials:
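Luminescence from a RARE-driven luciferase reporter in C3RL4 cells served as the read-out, measured after 30 min with detection reagent at room temperature. Compounds in DMSO were applied for 6 hr at 37 C following overnight seeding.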

Assay [5] is described as follows: qHTS assay to identify small molecule antagonists of the estrogen related receptor (ERR) signaling pathway from Tox21 library - cell viability counter screen (AID 1224834). Note: nearly all actives have a fitted effect of over 30% in size. Note: potency is the fitted concentration of half-maximal effect. In short, it runs like this:
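Fluorescence from CellTiter-Fluor gives the viability read-out, taken 30 min after reagent addition. Before that, ERR cells seeded 6 h earlier were incubated with compounds for 17.5 h at 37 C.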

Assay [6] concerns the target Luciferin 4-monooxygenase (Photinus pyralis) (UniProt P08659). Briefly: qHTS assay to identify small molecule inhibitors of firefly luciferase (AID 1224835). Note: series mostly up to about 120 µM; nearly all actives have a fitted effect of over 25% in size. The essentials: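 Inhibition of purified Photinus luciferase is measured by luminescence. Substrate levels (D-luciferin, ATP) sit at their KM values. Each compound is tested in a concentration series.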
Assay [7] in a line: qHTS assay to identify small molecule agonists of the constitutive androstane receptor (CAR) signaling pathway - cell viability counter screen (AID 1224836). Note: series mostly up to about 92 µM; nearly all actives have a fitted effect of over 45% in size. The essentials:
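Multiplexed viability check: HepG2-CYP2B6-hCAR cells, 15-point compound dosing, 0.75 uM PK11195 final, 23 h at 37 C, CellTiter-Fluor fluorescence.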

Assay [8] addresses Nuclear receptor subfamily 1 group I member 3 (Homo sapiens) (UniProt Q14994). In words: qHTS assay to identify small molecule antagonists of the constitutive androstane receptor (CAR) signaling pathway (AID 1224838).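 Note: HepG2 cells stably expressing hCAR with CYP2B6 luciferase reporter stimulated by CITCO; nearly all actives have a fitted effect of over 40% in size.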 The essentials:
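HepG2-CYP2B6-hCAR cells; 4 h pre-incubation; cpd (15 conc) + CITCO 50 nM final; 24 h, 37 C/5% CO2; ONE-Glo, luminescence.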

For assay [9] the target is unchanged. Briefly: qHTS assay to identify small molecule agonists of the constitutive androstane receptor (CAR) signaling pathway (AID 1224839). Note: nearly all actives have a fitted effect of over 15% in size. Note: potency is the fitted concentration of half-maximal effect. The essentials:
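Using human hepatoma HepG2 cells engineered with hCAR and a CYP2B6-2.2kb reporter, 15-concentration compound series were incubated 24 h alongside PK11195 at 0.75 uM final, with luminescence quantified afterwards.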

In assay [10] the target is Thyrotropin receptor (Homo sapiens) (UniProt P16473). In words: qHTS assay to identify small molecule agonists of the thyroid stimulating hormone receptor (TSHR) signaling pathway (AID 1224843; calls by dose curve; note: nearly all actives have a fitted effect of over 45% in size). The essentials: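 Screening of the Tox21 10K collection used HEK293 cells engineered with TSHR at 800 cells per well. After a 30-min room-temperature compound exposure, HTRF cAMP reagents were added and fluorescence recorded 1 h later.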

Assay [11] can be described thus: qHTS assay to identify small molecule antagonists of the constitutive androstane receptor (CAR) signaling pathway - cell viability counter screen (AID 1224837). Note: series mostly up to about 92 µM; nearly all actives have a fitted effect of over 45% in size. The essentials: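 HepG2-CYP2B6-hCAR cells, 2500/well, 4 hr pre-incubation; compound titration, 15 conc.; CITCO 50 nM final; 23 hr, 37 C/5% CO2; CellTiter-Fluor, fluorescence intensity.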
Assay [12] is described as follows: qHTS assay to identify small molecule antagonists of the estrogen related receptor signaling pathway with the pleiotropic PPARgamma coactivator (PGC) from Tox21 10K library - cell viability counter screen (AID 1224840; active = well fitted cell-killing curve with a large enough effect in the repeat runs, not every such curve was filed as active; note: nearly all actives have a fitted effect of over 40% in size). The essentials:
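PGC/ERR cells, 2,000/well; 6 h pre-incubation 37 C/5% CO2; cpd in DMSO via pin tool; 17.5 h 37 C; CellTiter-Fluor, 30 min; fluorescence.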

Assay [13] in a line: qHTS assay to identify small molecule agonists of the estrogen related receptor (ERR) signaling pathway (AID 1224820). The essentials: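 Cells: ERR line from NTP, 2,000/well. Pre-incubation 6 h, 37 C/5% CO2. Compound (DMSO) pin transfer, 18 h 37 C. One-Glo, 30 min RT, luminescence.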
A short description of assay [14]: qHTS assay to identify small molecule agonists of the estrogen related receptor signaling pathway with the pleiotropic PPARgamma coactivator (PGC) (AID 1224823). The essentials: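 Steps: plate PGC/ERR cells at 2,000 cells/well; incubate 6 h, 37 C/5% CO2; pin-transfer compounds (DMSO); incubate 18 h, 37 C; add One-Glo; 30 min RT; read luminescence.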
Assay [15] is described as follows: qHTS assay to identify small molecule antagonists of the estrogen related receptor signaling pathway with the pleiotropic PPARgamma coactivator (PGC) from Tox21 10K library (AID 1224841; call rule not given here; note: series mostly up to about 92 µM; actives are mostly falling curves and most rising ones were filed inactive; nearly all actives have a fitted effect of over 50% in size). The essentials: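 PGC/ERR cell line, 2,000 cells/well; 6 h pre-incubation 37 C/5% CO2; compounds (DMSO) pinned in; 18 h, 37 C; One-Glo, 30 min RT; luminescence.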
The nature of assay [16]: qHTS assay to identify small molecule agonists of the estrogen related receptor signaling pathway with the pleiotropic PPARgamma coactivator (PGC) from Tox21 10K library (AID 1224842). Note: nearly all actives have a fitted effect of over 15% in size. The essentials: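 Luminescence from One-Glo (30 min, room temperature) measured after PGC/ERR cells had 18 h at 37 C with pinned compound (23 nL in DMSO). Cells had been seeded at 2,000 per well and pre-incubated 6 h.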

The nature of assay [17]: qHTS assay to identify small molecule antagonists of the estrogen related receptor (ERR) signaling pathway - cell viability counter screen (AID 1224818).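 Note: series mostly up to about 46 µM; viability measured after 17.5 h of compound exposure.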 In short, it runs like this:
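Multiplexed counter screen to separate cytotoxic compounds from true ERR modulators. ERR cells received DMSO-dissolved compounds after a 6 h pre-incubation, were exposed 17.5 h at 37 C, then assayed with CellTiter-Fluor fluorescence.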

Assay [18] can be described thus: qHTS assay to identify small molecule antagonists of the estrogen related receptor signaling pathway with the pleiotropic PPARgamma coactivator (PGC) cell viability counter screen (AID 1224822; note: series mostly up to about 46 µM). The essentials:
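Cells: PGC/ERR, 2,000/well, 1536-well format. Pre-incubation 6 h, 37 C/5% CO2. Compound exposure 17.5 h, 37 C. Detection: CellTiter-Fluor, 30 min, fluorescence.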

The structures appear in SMILES notation. Inconclusive results are not listed. A number with no mark means an inactive call. Calls of active or inactive are those of the source. Unless noted, calls come from the whole dose curve; as a rule, active = well fitted curve in the direction sought with a large enough effect in the repeat runs; inconclusive = weak or mixed curves; inactive = no such curve, though single readings can be large; an effect the other way counts as inactive or inconclusive.

Luciferin 4-monooxygenase (Photinus pyralis), sequence (P08659 whole entry, looked up): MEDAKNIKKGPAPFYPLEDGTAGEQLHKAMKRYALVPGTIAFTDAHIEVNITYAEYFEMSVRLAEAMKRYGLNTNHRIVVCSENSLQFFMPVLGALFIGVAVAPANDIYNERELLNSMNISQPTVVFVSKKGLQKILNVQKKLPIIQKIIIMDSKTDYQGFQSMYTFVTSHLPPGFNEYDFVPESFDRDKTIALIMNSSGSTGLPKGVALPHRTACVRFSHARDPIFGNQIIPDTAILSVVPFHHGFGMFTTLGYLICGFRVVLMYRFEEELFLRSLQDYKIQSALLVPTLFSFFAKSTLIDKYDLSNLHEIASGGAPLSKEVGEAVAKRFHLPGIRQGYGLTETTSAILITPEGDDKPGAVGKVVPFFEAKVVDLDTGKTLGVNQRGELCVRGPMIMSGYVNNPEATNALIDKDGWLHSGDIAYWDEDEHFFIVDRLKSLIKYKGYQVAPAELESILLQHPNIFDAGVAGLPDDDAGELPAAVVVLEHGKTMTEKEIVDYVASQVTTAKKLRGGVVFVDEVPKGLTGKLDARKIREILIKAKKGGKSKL
Nuclear receptor subfamily 1 group I member 3 (Homo sapiens), sequence (Q14994 whole entry, looked up): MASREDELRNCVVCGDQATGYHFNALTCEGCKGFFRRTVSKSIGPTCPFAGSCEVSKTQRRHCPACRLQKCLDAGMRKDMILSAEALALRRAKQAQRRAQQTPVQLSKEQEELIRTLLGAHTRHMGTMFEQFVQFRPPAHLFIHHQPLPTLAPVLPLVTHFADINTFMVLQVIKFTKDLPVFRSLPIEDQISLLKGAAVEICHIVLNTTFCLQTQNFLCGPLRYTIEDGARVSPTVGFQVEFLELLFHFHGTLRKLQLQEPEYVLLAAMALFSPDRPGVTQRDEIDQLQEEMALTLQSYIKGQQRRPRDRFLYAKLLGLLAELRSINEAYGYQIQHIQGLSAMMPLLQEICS
Thyrotropin receptor (Homo sapiens), sequence (P16473 whole entry, looked up): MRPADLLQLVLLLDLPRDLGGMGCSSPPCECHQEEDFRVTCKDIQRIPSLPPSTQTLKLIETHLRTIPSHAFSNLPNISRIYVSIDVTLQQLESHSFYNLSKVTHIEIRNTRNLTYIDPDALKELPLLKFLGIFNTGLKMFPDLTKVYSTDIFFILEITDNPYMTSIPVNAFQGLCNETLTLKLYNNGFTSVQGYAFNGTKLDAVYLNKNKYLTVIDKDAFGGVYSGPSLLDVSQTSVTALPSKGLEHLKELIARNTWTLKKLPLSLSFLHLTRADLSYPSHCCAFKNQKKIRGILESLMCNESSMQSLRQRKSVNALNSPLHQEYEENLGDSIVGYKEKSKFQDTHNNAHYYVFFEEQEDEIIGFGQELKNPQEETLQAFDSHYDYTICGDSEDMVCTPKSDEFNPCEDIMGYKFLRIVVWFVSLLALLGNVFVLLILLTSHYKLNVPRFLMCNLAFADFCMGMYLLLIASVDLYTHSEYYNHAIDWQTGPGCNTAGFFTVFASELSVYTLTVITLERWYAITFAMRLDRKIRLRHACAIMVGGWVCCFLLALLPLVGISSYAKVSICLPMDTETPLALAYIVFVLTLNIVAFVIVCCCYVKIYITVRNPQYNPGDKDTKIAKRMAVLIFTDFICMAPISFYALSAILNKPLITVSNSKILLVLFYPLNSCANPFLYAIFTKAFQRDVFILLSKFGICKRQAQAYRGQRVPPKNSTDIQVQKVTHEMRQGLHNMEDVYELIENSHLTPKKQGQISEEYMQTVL

For `NCCCN(CCO)CCO`, the Potency entry in [1], in assay [2], in [3], in [4], in assay [5] and in assay [6] was “inactive” throughout. The Potency result in assay [7], in assay [8], in [9] and in assay [10] was “inactive” throughout.
In the case of `Cc1cccc(C(C)(C)C)c1O`, the Potency result in assay [1], in [2], in assay [3], in assay [4], in assay [5] and in [6] was “inactive” in each case. In addition, the Potency entry in assay [7], in assay [11], in [8], in [9] and in assay [12] was “inactive” throughout.
Regarding `O=C(Nc1ccccc1)OCC(CN1CCCCC1)OC(=O)Nc1ccccc1` (stereo not given), the Potency result in assay [1], in assay [2], in [3], in [4], in assay [5] and in assay [6] was “inactive” in each case. Besides, the Potency entry in assay [7], in assay [11], in assay [8], in assay [9], in [12] and in assay [10] was “inactive” in each case.
`O=C(O)c1cn(C2CC2)c2cc(Cl)c(F)cc2c1=O`: the Potency result in [1], in assay [2], in assay [3], in assay [4], in assay [5] and in [6] was “inactive” throughout. In addition, the Potency result in assay [7], in assay [11], in assay [9], in [12] and in assay [10] was “inactive” throughout.
As for `C=Cc1c(C)c2cc3[nH]c(cc4nc(cc5nc(cc1[nH]2)C(C)=C5CCC(=O)O)C(CCC(=O)O)=C4C)c(C)c3C=C`, the Potency entry in [1], in [2], in assay [3], in [4], in assay [6] and in assay [8] was “inactive” throughout. Besides, the Potency entry in assay [9], in assay [15] and in assay [16] was “inactive” each time. Also, the compound was called inactive in [13] and in assay [14]. For the same compound, the Potency in assay [5] was 23.7 µM (active).
For the compound `CC1=CC(=O)/C(=C(/C)O)C(=O)O1`, the Potency entry in assay [1], in [2], in [3], in assay [4], in assay [5] and in assay [6] was “inactive” each time. Besides, the Potency result in assay [7], in assay [11], in assay [8], in assay [9], in assay [12] and in assay [10] was “inactive” throughout.
For the compound `CC(C)(C)c1cc(CCC(=O)OCC(COC(=O)CCc2cc(C(C)(C)C)c(O)c(C(C)(C)C)c2)(COC(=O)CCc2cc(C(C)(C)C)c(O)c(C(C)(C)C)c2)COC(=O)CCc2cc(C(C)(C)C)c(O)c(C(C)(C)C)c2)cc(C(C)(C)C)c1O`, the Potency entry in assay [1], in [2], in assay [3], in [4], in [5] and in assay [6] was “inactive” in each case. Also, the Potency result in assay [7], in [11], in assay [8] and in assay [9] was “inactive” each time.
Consider `CC(C)c1cccc(C(C)C)c1NC(=O)NS(=O)(=O)c1cc(C(C)(C)O)co1`, for which the Potency entry in assay [1], in [2], in [3], in assay [4], in assay [5] and in [6] was “inactive” each time. In addition, the Potency result in [7], in [11], in assay [12] and in [10] was “inactive” throughout.
In the case of `CC(=O)OCCc1ccccc1`, the Potency entry in [1], in assay [2], in assay [3], in assay [4], in assay [5] and in assay [6] was “inactive” in each case. Further, the Potency result in assay [7], in [11], in assay [8], in assay [9], in assay [12] and in [10] was “inactive” throughout.
For the compound `NC(=S)N/N=C/c1cccnc1`, the Potency result in assay [1], in assay [2], in assay [3], in assay [4], in assay [5] and in assay [6] was “inactive” throughout. In addition, the Potency entry in assay [7], in assay [11], in assay [8], in assay [9], in [12] and in [15] was “inactive” throughout. The Potency entry in assay [16] was “inactive”.
As to `O=C(O)/C=C/c1cnc[nH]1`, the Potency entry in assay [1], in assay [2], in [3], in assay [4], in assay [5] and in assay [6] was “inactive” in each case. For the same compound, the Potency entry in [7], in assay [11], in assay [8], in [9], in assay [12] and in assay [10] was “inactive” throughout. Also, the outcome in assay [17] and in assay [18] was inactive.
Consider `Cc1ccc(C)o1`, for which the Potency entry in [1], in assay [2], in assay [3], in assay [4], in [5] and in assay [6] was “inactive” throughout. The Potency result in [7], in [8], in assay [9], in assay [15], in assay [16] and in assay [10] was “inactive” each time.
On to `OCC1CC2CC1C1CCC(CO)C21` (stereo not given), for which the Potency entry in assay [1], in assay [2], in [3], in assay [4], in assay [5] and in [6] was “inactive” throughout. Also, the Potency result in assay [7], in assay [11], in assay [8], in assay [9], in assay [12] and in assay [15] was “inactive” throughout. The Potency result in [16] and in [10] was “inactive” each time.
As to `O=S1(=O)c2cccc3cccc(c23)N1CCCN1CCN(c2ccc(F)cc2)CC1`, the Potency result in assay [1], in assay [2], in [3], in assay [4], in assay [5] and in [6] was “inactive” in each case. Further, the Potency entry in [7], in [11], in assay [8], in assay [12], in assay [15] and in [16] was “inactive” throughout. For the same compound, the Potency entry in [10] was “inactive”. Further, the Potency in assay [9] is 26.6 µM (active).
Regarding `NC1CCN(c2nc3c(cc2F)c(=O)c(C(=O)O)cn3-c2ccc(F)cc2F)C1` (stereo not given), the Potency result in assay [1], in [2], in assay [3], in assay [4], in [5] and in [6] was “inactive” throughout. Also, the Potency result in assay [7], in [11], in assay [8], in [12] and in assay [10] was “inactive” in each case.
For the compound `ClC(Cl)(Cl)c1ccc(C(Cl)(Cl)Cl)cc1`, the Potency entry in [1], in [2], in assay [3], in assay [4], in assay [5] and in assay [6] was “inactive” throughout. For the same compound, the Potency entry in [7], in assay [11], in assay [8], in assay [9] and in [12] was “inactive” throughout.
Take `CCCCCCCCCC(=O)OCC`: the Potency entry in [1], in assay [2], in assay [3], in assay [4], in [5] and in [6] was “inactive” throughout. Further, the Potency entry in assay [7], in assay [11], in [9], in [12] and in [10] was “inactive” in each case.

The values above are taken from PubChem BioAssay (Tox21).
